Results: PubChem BioAssay (Tox21)
The source made the active and inactive calls. Where a call stands in place of a potency, no number is given. Calls come from the whole dose curve.

Molecular target: Gonadotropin-releasing hormone receptor (Homo sapiens) (UniProt P30968)
Experiment: Human gonadotropin-releasing hormone receptor (GnRHR) small molecule agonists, calcium flux assay in GnRHR-HEK293 cells (AID 1920063); note: nearly all actives have a fitted effect of over 35% in size
Conditions: calcium flux fluorescence, agonist mode; series mostly up to 57.6 µM
From the text: National Center for Advancing Translational Sciences [NCATS]
Division of Preclinical Innovation [DPI]
U.S. Environmental Protection Agency [EPA]
National Institutes of Environmental Health Sciences [NIEHS]
National Toxicology Program [NTP]
U.S. Food and Drug Administration [FDA]
Gonadotropin-releasing hormone receptor (GnRHR) is a G-protein-coupled receptor (GPCR) and acts (through phospholipase C) to increase intracellular inositol trisphosphate and then release intracellular calcium stores. Cell-based GnRHR-Hek293 calcium influx assay is using HEK293 cells that have been genetically engineered to express the human GnRHR, which activity can be measured by calcium signaling. A compound/drug can activate (agonist) GnRHR that can be monitored by levels of intracellular calcium.
GnRHR-HEK293 cells developed by Codex Corp contain human GnRHR reporter gene, which was stably integrated into HEK 293 cells. The compound activation can be detected by fluorescence intensity via calcium flux assay. This cell line has been used to screen the Tox21 10K compound library to identify GnRHR agonists.
GnRHR-Hek293 cells were dispensed at 1500cells/4uL/well in 1536-well black wall/clear bottom plates using a multidrop dispenser. After the assay plates were incubated at a 37 C/5% CO2 incubator for 18 hours, 4 uL of Calcium Dye Solution was added to each well. The plates were incubated at 37 C for 1 hour. For agonist mode, 23 nL of compounds dissolved in DMSO, positive controls or DMSO only was transferred to the assay plate by a pin tool station. The fluorescence intensity in the plates was measured using FDSS 7000EX kinetic plate reader with a filter set of Ex/Em=480/540 for 3 min at 1 sec intervals. Each test compound was measured at 15 concentrations and in triplicates.

Chain of Gonadotropin-releasing hormone receptor (Homo sapiens) (P30968 whole entry, looked up): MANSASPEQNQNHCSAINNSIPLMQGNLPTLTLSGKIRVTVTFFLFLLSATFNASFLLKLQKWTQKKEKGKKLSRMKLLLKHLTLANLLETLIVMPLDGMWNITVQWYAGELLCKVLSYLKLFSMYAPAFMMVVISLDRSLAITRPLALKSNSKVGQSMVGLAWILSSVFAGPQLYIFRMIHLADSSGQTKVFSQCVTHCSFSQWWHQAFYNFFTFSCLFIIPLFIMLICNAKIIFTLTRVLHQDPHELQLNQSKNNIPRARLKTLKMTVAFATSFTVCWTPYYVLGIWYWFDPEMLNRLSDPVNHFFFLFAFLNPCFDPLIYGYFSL

SMILES	Potency	activity change
Oc1c(Br)c(Br)c(Br)c(Br)c1Br	inactive	
FC(F)C(F)(F)OCC(Cn1cncn1)c1ccc(Cl)cc1Cl (stereo not given)	inactive	
c1ccc2c(c1)cc1ccc3cccc4ccc2c1c34	inactive	
CCOC(=O)/C=C(C)/C=C/C[C@@H](C)CCCC(C)C	inactive	
C[C@]12CC[C@H](O)C[C@H]1CC[C@@H]1[C@@H]2C[C@@H](O)[C@]2(C)[C@@H](C3=CC(=O)OC3)CC[C@]12O	inactive	
C1=CCC=C1	inactive	
Fc1ccc(C2(Cn3cncn3)OC2c2ccccc2Cl)cc1 (stereo not given)	inactive	
COP(=S)(OC)Oc1cc(Cl)c(I)cc1Cl	inactive	
CC1COC(Cn2cncn2)(c2ccc(Oc3ccc(Cl)cc3)cc2Cl)O1 (stereo not given)	inactive	
CCNc1nc(Cl)nc(NC(C)(C)C)n1	inactive	
Cc1c(COC(=O)[C@@H]2[C@H](/C=C(\Cl)C(F)(F)F)C2(C)C)cccc1-c1ccccc1	inactive	
CC(C)(C)c1ccc(CCOc2ncnc3ccccc23)cc1	inactive	
S=C=NCc1ccccc1	inactive	
CC[C@@H](CO)NC(=O)[C@@H]1C=C2c3cccc4c3c(cn4C)C[C@H]2N(C)C1	inactive	
O=[N+]([O-])[O-].[Tl+]	inactive	
O=C(O)c1cc(I)cc(I)c1I	inactive	
CC(C)(C)N(NC(=O)c1ccc(Cl)cc1)C(=O)c1ccccc1	inactive	
CNC(=O)O/N=C(/CSC)C(C)(C)C	inactive	
CC(O)C#N (stereo not given)	inactive	
CCCC(C)C1(CC)C(=O)N=C(S)NC1=O (stereo not given)	inactive	

SMILES	Potency	activity change
CCN[C@@H](C)Cc1ccccc1	inactive	
Oc1ccc(C2(c3ccc(O)cc3)c3ccccc3-c3ccccc32)cc1	inactive	
CCOc1cc(C(C)(C)C)ccc1C1COC(c2c(F)cccc2F)=N1 (stereo not given)	inactive	
O=C(CBr)OCc1ccccc1	inactive	
O=C(O)COc1ccc(Cl)cc1	inactive	
O=C1C(I)=CC(=C(c2cc(I)c(O)c(I)c2)c2ccccc2C(=O)O)C=C1I	inactive	
CNC(C)Cc1ccccc1OC (stereo not given)	inactive	
CC1(C)C(/C=C(\Cl)C(F)(F)F)C1C(=O)OC(C#N)c1cccc(Oc2ccccc2)c1 (stereo not given)	inactive	
CSc1nc(N=[N+]=[N-])nc(NC(C)C)n1	inactive	
CCOC(=O)C(Cl)Cc1cc(-n2nc(C)n(C(F)F)c2=O)c(F)cc1Cl (stereo not given)	inactive	
C[C@]12Cc3nonc3C[C@@H]1CC[C@@H]1[C@@H]2CC[C@@]2(C)[C@H]1CC[C@]2(C)O	inactive	
CC(C)[C@@H](Nc1ccc(C(F)(F)F)cc1Cl)C(=O)OC(C#N)c1cccc(Oc2ccccc2)c1 (stereo not given in full)	inactive	
CNC(=O)/C=C(\C)OP(=O)(OC)OC	inactive	
O=CNC(N1CCN(C(NC=O)C(Cl)(Cl)Cl)CC1)C(Cl)(Cl)Cl (stereo not given)	inactive	
CN(C)c1ccc(N)cc1	inactive	
CCCCCCBr	inactive	
SCc1ccco1	inactive	
C=CC(=O)OCC(COC(=O)C=C)(COC(=O)C=C)COC(=O)C=C	inactive	
Nc1ccccc1C(=O)Oc1ccc2ccccc2c1	inactive	
Nc1c(Br)cc(Br)c2c1C(=O)c1ccccc1C2=O		1.8% [at 11.8 µM, stronger effect = higher value] (inactive)
